A word on the AC50: it is the midpoint of the concentration-response curve, whichever way the signal moves.

Drawing on PubChem BioAssay (EPA / NIEHS), this text covers outcome and AC50 for four compounds.

Assay [1] can be described thus: ATG_PBREM_CIS: Attagene CIS-FACTORIAL HepG2 Assay for human Phenobarbital-responsive Enhancer Module (PBREM) (AID 2282955). Particulars: HepG2 PBREM cis-reporter, Attagene multiplexed transcription; actives raise or lower the signal. The essentials:
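Fluorescence of labelled reporter cDNA fragments, resolved by capillary electrophoresis, gives mRNA induction in transfected HepG2 cells treated for 24 h; DMSO serves as negative control and baseline.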

Assay [2] concerns the target Paired box protein Pax-6 (Homo sapiens) (UniProt P26367). In words: ATG_Pax6_CIS: Attagene CIS-FACTORIAL HepG2 Assay for human Paired Box 6 (PAX6) (AID 2282956). Particulars: HepG2 CIS-FACTORIAL PAX6 reporter transcription, RNA readout; actives raise or lower the signal. A digest of the protocol:
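Multiplexed cis-reporter HepG2 system; 24 h treatment; reporter mRNA read by RT-PCR/CE fluorescence; bidirectional fit vs DMSO.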

The nature of assay [3]: ATG_PXRE_CIS: Attagene CIS-FACTORIAL HepG2 Assay for human Pregnane X Receptor Element (PXRE) (AID 2282957). Particulars: HepG2 Attagene CIS-FACTORIAL PXRE reporter, mRNA; actives raise or lower the signal. The essentials: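 Cells: HepG2, transiently transfected reporter units under cis promoter control. Exposure: 24 h. Detection: reporter mRNA via RT-PCR/CE fluorescence; bidirectional fitting, DMSO-referenced.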

A short description of assay [4]: ATG_PPRE_CIS: Attagene CIS-FACTORIAL HepG2 Assay for human Peroxisome Proliferator-activated Response Element (PPRE) (AID 2282958). The conditions noted are these: HepG2 PPRE cis-element reporter, Attagene transcription factor profiling; actives raise or lower the signal. A digest of the protocol: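 Cells are first transfected transiently with the multiplexed reporter library, then dosed for 24 h. Total RNA is reverse-transcribed, amplified, fluorescently end-labeled and HpaI-cut before capillary electrophoresis; activity is fitted bidirectionally against DMSO controls.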

Assay [5] can be described thus: ATG_RORE_CIS: Attagene CIS-FACTORIAL HepG2 Assay for human RAR-related Orphan Receptor Element (RORE) (AID 2282959). Particulars: HepG2 Attagene cis-factorial RORE reporter, mRNA; actives raise or lower the signal. A digest of the protocol:
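Cells were HepG2 carrying transfected cis-regulated reporter constructs, dosed for 24 hours. Total RNA was reverse-transcribed and reporter cDNA amplified, fluorescently labeled and sized by capillary electrophoresis. Activity was fitted bidirectionally relative to DMSO.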

Assay [6] can be described thus: ATG_Sox_CIS: Attagene CIS-FACTORIAL HepG2 Assay for human SRY-box transcription factor (SOX) (AID 2282960). The conditions noted are these: HepG2 Attagene cis-factorial SOX reporter, mRNA; actives raise or lower the signal. A digest of the protocol:
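Transient MRTU transfection of HepG2; 24 h compound incubation; TriZol RNA, oligo(dT) RT, PCR, 6-FAM primer extension, HpaI cut, CE. Bidirectional fit, DMSO = baseline.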

Assay [7] has as its target Transcription factor Sp1 (Homo sapiens) (UniProt P08047). In words: ATG_Sp1_CIS: Attagene CIS-FACTORIAL HepG2 Assay for human Specificity Protein 1 (Sp1) (AID 2282961). The conditions noted are these: HepG2 Sp1 cis-reporter transcription, actives raise or lower the signal. The essentials:
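Endogenous Sp1 activity was gauged in human liver HepG2 cells bearing transfected reporter units under a cis-regulating promoter. After 24 h dosing, reporter mRNA was quantified by RT-PCR with capillary electrophoresis, and activity fitted bidirectionally versus DMSO.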

Assay [8] in a line: ATG_SREBP_CIS: Attagene CIS-FACTORIAL HepG2 Assay for human Sterol Regulatory Element Binding (SREBP) (AID 2282962). Particulars: HepG2 Attagene cis-factorial SREBP reporter, mRNA; actives raise or lower the signal. A digest of the protocol: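 mRNA induction of transfected cis-promoter reporters in HepG2 cells, 24 h post-dose. Detection: RT-PCR with 6-FAM-labelled products, HpaI digest, capillary electrophoresis. DMSO served as negative control and baseline.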

Assay [9] can be described thus: ATG_TA_CIS: Attagene CIS-FACTORIAL HepG2 Assay for human TA Basal Promoter (AID 2282964). The conditions noted are these: HepG2 Attagene CIS-factorial TA basal promoter reporter; actives raise or lower the signal. A digest of the protocol:
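Read-out: fluorescent reporter-transcript fragments resolved by capillary electrophoresis after RT-PCR and HpaI digestion. Source: HepG2 cells carrying transiently transfected multi-reporter cis constructs, treated 24 h. Endpoint fitted bidirectionally relative to DMSO.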

Assay [10] in a line: ATG_TCF_b_cat_CIS: Attagene CIS-FACTORIAL HepG2 Assay for human T-Cell-Factor with beta-catenin (TCF/b-cat) (AID 2282965). The conditions noted are these: HepG2 TCF/beta-catenin cis-reporter transcription, actives raise or lower the signal. A digest of the protocol: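 Endogenous TCF/LEF activity read as reporter transcript level via RT-PCR and capillary electrophoresis fluorescence in transfected HepG2, 24 h exposure; gain or loss of signal fitted against DMSO controls.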

Assay [11] is described as follows: ATG_TAL_CIS: Attagene CIS-FACTORIAL HepG2 Assay for human TAL Basal Promoter (AID 2282966).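 Further: background control endpoint measuring basal TAL promoter reporter mRNA not a specific factor.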 The conditions noted are these: HepG2 Attagene cis-factorial TAL promoter reporter; actives raise or lower the signal. A digest of the protocol: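 RT-PCR plus capillary electrophoresis quantifies reporter mRNA induction in transiently transfected HepG2 cells after 24 h chemical treatment. DMSO serves as negative control and baseline for bidirectional fitting.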

A short description of assay [12]: ATG_TGFb_CIS: Attagene CIS-FACTORIAL HepG2 Assay for human Transforming Growth Factor (TGF) (AID 2282967). Particulars: HepG2 Attagene CIS TGFb reporter, mRNA transcription; actives raise or lower the signal. The essentials: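 Transient MRTU transfection of HepG2 (FuGene 6). Dose 24 h. TriZol RNA, oligo(dT) RT, PCR, 6-FAM primer extension, HpaI cut, CE. Bidirectional fit, DMSO = baseline.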

A short description of assay [13]: ATG_VDRE_CIS: Attagene CIS-FACTORIAL HepG2 Assay for human Vitamin D Receptor Element (VDRE) (AID 2282968). The conditions noted are these: HepG2 VDRE cis-reporter transcription, actives raise or lower the signal. The essentials:
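Reporter mRNA induction, quantified by capillary electrophoresis of fluorescently labelled RT-PCR products, was read 24 h after dosing HepG2 cells carrying transiently transfected cis-regulated reporter units; gain or loss relative to DMSO.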

Assay [14] addresses Nuclear receptor subfamily 1 group I member 3 (Homo sapiens) (UniProt Q14994). In words: ATG_CAR_TRANS: Attagene TRANS-FACTORIAL HepG2 Assay for human Constitutive Androstane Receptor (CAR) (AID 2282969; active means hit-call score of the fitted dose curve at least 0.9, where 1 is the maximum;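 further: activators raise reporter mRNA above DMSO so AC50 marks induction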). Particulars: HepG2 Attagene TRANS-FACTORIAL CAR reporter. A digest of the protocol: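 Readout is reporter mRNA induction, quantified by fluorescent primer extension and capillary electrophoresis after RT-PCR. Cells were HepG2 transiently carrying chimeric NR-Gal4 constructs with GAL4-UAS reporters, treated for 24 h; activity scored upward from DMSO.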

In assay [15] the target is Estrogen receptor (Homo sapiens) (UniProt P03372). Nature of the assay: ATG_ERa_TRANS: Attagene TRANS-FACTORIAL HepG2 Assay for human Estrogen Receptor alpha (ERa) (AID 2282970; active means hit-call score of the fitted dose curve at least 0.9, where 1 is the maximum). Particulars: HepG2 Attagene TRANS ERa GAL4 reporter, mRNA. The essentials: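 Cells: HepG2, transiently transfected. Construct: GAL4-UAS reporter units regulated by exogenous NR-Gal4 chimeras. Time: 24 h. Detection: reporter mRNA by RT-PCR, capillary electrophoresis, fluorescence. Baseline: DMSO, upward fitting.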

For assay [16], the target named is X-box-binding protein 1 (Homo sapiens) (UniProt P17861). Nature of the assay: ATG_Xbp1_CIS: Attagene CIS-FACTORIAL HepG2 Assay for human X-box Binding Protein 1 (XBP1) (AID 2282972). The conditions noted are these: HepG2 XBP1 cis-element reporter, Attagene multiplex; actives raise or lower the signal. The essentials:
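Fluorescence-labelled cDNA fragments from reporter transcripts, separated by capillary electrophoresis, give the signal. Source: HepG2 cells transfected with promoter-driven reporter units, harvested 24 h post-dose. DMSO served as reference for bidirectional curve fitting.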

A short description of assay [17]: ATG_M_19_TRANS: Attagene TRANS-FACTORIAL HepG2 Assay for M19 Transcription Factor (Internal Marker) (AID 2282974; active means hit-call score of the fitted dose curve at least 0.9, where 1 is the maximum). Particulars: HepG2 Attagene TRANS-FACTORIAL M19 internal marker reporter. The essentials: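 Cells: human HepG2, transiently transfected with multiplexed reporter transcription units. Exposure: 24 h. Detection: RT-PCR of reporter mRNA with capillary electrophoresis. Analysis: gain-of-signal vs DMSO.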

The target of assay [18] is Signal transducer and activator of transcription 3 (Homo sapiens) (UniProt P40763). Nature of the assay: ATG_STAT3_CIS: Attagene CIS-FACTORIAL HepG2 Assay for human Signal Transducer and Activator of Transcription 3 (STAT3) (AID 2282963). Particulars: HepG2, Attagene cis-factorial STAT3 reporter transcription; actives raise or lower the signal. The essentials:
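Endogenous STAT3-responsive cis-element activity was read in transiently transfected HepG2 cells after 24 h treatment. Reporter transcripts were quantified via RT-PCR and capillary electrophoresis, with DMSO as negative control and bidirectional curve fitting.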

A short description of assay [19]: ATG_GAL4_TRANS: Attagene TRANS-FACTORIAL HepG2 Assay for GAL4 (Internal Marker) (AID 2282976; active means hit-call score of the fitted dose curve at least 0.9, where 1 is the maximum). The conditions noted are these: HepG2 Attagene TRANS GAL4 internal marker reporter. The essentials:
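In transfected human HepG2 liver cells dosed 24 h, GAL4 reporter mRNA serves as a baseline marker. Detection by RT-PCR with fluorescent capillary electrophoresis, activity fitted upward relative to DMSO.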

In assay [20] the target is Steroid hormone receptor ERR1 (Homo sapiens) (UniProt P11474). In words: ATG_ERRa_TRANS: Attagene TRANS-FACTORIAL HepG2 Assay for human Estrogen-Related Receptor alpha (ERRa) (AID 2282971; active means hit-call score of the fitted dose curve at least 0.9, where 1 is the maximum). Particulars: HepG2 Attagene TRANS reporter, ERRa transactivation. A digest of the protocol:
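Reporter transcripts from ERRa-Gal4 chimera activity measured in transiently transfected human HepG2 cells 24 hours after dosing, using RT-PCR with 6-FAM primer extension, HpaI digestion and capillary electrophoresis; DMSO is baseline.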

Inconclusive results are not listed. Active and inactive are the calls of the source. How the source made its calls, unless noted: active means hit-call score of the fitted dose curve at least 0.9, where 1 is the maximum; inactive means score below 0.9.

Sequence of Nuclear receptor subfamily 1 group I member 3 (Homo sapiens) (Q14994 whole entry, looked up, the tested form may be a part): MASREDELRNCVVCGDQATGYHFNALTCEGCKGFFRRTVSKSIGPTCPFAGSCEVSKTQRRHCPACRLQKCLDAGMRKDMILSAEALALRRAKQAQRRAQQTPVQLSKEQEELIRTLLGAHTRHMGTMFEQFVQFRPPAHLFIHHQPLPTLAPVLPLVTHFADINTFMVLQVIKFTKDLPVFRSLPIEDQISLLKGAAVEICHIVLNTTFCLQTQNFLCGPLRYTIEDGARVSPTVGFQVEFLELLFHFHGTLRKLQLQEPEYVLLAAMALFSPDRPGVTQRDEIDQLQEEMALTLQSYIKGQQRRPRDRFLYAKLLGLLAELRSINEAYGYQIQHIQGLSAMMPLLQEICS
Sequence of Estrogen receptor (Homo sapiens) (P03372 whole entry, looked up, the tested form may be a part): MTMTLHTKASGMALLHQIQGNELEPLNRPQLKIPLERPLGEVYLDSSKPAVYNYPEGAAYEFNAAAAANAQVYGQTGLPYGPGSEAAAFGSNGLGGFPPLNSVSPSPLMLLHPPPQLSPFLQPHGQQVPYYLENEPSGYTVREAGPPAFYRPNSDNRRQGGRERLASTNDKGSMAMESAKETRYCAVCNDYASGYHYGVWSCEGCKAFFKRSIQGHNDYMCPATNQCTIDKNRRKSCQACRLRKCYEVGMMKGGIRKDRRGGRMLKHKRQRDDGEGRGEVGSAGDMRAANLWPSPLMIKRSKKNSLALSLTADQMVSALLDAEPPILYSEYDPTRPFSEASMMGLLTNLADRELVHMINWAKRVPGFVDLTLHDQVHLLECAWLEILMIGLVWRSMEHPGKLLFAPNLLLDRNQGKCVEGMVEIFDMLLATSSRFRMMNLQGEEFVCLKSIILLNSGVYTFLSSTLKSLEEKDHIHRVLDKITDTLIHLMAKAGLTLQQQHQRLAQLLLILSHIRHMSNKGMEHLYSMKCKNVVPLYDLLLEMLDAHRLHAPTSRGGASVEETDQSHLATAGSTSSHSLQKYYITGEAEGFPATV
Sequence of Transcription factor Sp1 (Homo sapiens) (P08047 whole entry, looked up): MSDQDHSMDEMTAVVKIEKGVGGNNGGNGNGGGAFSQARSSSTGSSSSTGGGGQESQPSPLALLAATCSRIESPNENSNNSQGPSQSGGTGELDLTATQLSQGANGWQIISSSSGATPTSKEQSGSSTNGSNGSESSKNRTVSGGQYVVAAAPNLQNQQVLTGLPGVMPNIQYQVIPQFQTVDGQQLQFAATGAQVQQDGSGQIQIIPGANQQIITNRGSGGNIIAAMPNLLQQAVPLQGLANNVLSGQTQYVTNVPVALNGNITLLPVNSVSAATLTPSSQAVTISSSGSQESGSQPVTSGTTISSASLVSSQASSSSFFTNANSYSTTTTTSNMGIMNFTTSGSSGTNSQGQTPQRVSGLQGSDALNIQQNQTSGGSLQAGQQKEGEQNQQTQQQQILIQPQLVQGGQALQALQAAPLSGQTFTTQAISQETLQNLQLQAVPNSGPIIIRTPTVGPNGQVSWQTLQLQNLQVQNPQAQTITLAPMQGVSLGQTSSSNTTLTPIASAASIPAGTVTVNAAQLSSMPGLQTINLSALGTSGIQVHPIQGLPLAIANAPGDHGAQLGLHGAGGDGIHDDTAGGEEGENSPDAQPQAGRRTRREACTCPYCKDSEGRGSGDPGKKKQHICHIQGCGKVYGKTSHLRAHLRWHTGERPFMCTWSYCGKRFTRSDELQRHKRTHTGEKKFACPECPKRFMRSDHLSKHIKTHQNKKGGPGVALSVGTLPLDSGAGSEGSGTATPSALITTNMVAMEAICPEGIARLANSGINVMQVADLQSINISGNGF
Sequence of X-box-binding protein 1 (Homo sapiens) (P17861 whole entry, looked up, the tested form may be a part): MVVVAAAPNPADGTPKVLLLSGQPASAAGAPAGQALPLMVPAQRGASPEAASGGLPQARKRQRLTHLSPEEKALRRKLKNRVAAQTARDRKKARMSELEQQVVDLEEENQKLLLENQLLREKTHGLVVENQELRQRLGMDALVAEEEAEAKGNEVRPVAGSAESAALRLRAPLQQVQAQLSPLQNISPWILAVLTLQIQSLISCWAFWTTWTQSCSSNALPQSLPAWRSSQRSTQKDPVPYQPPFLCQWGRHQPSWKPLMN
Sequence of Paired box protein Pax-6 (Homo sapiens) (P26367 whole entry, looked up): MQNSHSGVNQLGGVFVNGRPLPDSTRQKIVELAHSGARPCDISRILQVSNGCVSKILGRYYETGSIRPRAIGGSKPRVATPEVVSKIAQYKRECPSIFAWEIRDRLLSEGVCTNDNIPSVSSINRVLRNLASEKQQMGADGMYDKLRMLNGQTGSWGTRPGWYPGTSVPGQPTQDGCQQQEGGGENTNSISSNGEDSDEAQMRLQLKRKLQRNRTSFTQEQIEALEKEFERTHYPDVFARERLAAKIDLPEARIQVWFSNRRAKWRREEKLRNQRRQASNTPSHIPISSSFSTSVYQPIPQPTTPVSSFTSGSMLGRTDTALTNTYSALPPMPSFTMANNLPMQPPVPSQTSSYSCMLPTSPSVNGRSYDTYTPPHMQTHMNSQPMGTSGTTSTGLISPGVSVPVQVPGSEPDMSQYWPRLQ
Sequence of Steroid hormone receptor ERR1 (Homo sapiens) (P11474 whole entry, looked up, the tested form may be a part): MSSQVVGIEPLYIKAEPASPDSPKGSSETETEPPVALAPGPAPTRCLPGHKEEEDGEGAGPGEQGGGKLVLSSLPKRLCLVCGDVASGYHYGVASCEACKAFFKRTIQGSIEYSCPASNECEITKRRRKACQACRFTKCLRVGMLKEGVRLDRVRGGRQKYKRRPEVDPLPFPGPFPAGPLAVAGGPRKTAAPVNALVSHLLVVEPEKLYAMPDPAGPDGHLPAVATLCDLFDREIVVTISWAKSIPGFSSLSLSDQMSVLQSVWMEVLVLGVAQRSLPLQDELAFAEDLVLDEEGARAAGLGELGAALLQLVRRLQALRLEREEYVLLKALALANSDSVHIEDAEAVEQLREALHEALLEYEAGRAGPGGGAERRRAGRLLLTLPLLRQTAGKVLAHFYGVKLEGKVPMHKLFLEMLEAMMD
Sequence of Signal transducer and activator of transcription 3 (Homo sapiens) (P40763 whole entry, looked up): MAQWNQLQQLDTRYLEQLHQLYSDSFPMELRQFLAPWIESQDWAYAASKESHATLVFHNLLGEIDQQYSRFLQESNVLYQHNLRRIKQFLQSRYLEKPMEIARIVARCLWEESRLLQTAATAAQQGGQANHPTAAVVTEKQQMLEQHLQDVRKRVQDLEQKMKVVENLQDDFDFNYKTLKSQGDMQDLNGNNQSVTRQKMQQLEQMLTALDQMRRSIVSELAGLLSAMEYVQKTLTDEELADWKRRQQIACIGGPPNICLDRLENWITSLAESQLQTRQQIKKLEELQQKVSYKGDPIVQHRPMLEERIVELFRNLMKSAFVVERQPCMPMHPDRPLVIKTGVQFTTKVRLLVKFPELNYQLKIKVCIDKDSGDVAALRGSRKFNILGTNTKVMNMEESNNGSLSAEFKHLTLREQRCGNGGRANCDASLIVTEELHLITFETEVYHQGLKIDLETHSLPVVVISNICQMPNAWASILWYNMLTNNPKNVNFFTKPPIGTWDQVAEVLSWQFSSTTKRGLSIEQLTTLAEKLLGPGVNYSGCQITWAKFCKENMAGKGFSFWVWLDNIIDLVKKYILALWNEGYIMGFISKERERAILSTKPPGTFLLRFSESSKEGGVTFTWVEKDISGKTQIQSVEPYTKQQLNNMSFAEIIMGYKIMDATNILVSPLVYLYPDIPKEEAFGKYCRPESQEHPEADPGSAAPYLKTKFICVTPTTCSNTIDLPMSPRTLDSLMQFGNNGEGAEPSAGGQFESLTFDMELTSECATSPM

Regarding `C=Cc1cccc(C)c1`, the result in [1], in [2], in assay [4], in assay [5], in [6] and in assay [7] was inactive. Besides, the compound was called inactive in assay [8], in [9], in assay [10], in assay [11], in [12] and in assay [13]. Besides, the outcome in assay [14], in [15], in [16] and in [17] was inactive. Further, the AC50 in assay [3] was 13.3 µM (active).
For `CCC(C)(O)CCCC(C)C` (stereo unspecified), the outcome in assay [1], in assay [2], in [3], in assay [4], in assay [6] and in assay [7] was inactive. Besides, the compound was called inactive in [8], in assay [18], in assay [9], in assay [10], in [11] and in assay [12]. The result in assay [14], in assay [15], in [16], in assay [17] and in assay [19] was inactive.
As to `C=CC(=O)OCC(C)OCC(C)OCC(C)OC(=O)C=C` (stereo unspecified), the result in assay [1], in assay [4], in [6], in [7], in assay [9] and in [11] was inactive. The compound was called inactive in assay [14] and in assay [19]. Moreover, the AC50 in assay [2] was 64.5 µM (active); in assay [3], 2.25 µM (active); in assay [5], 44.5 µM (active); in [8] it was 100 µM (active); in [10], 71.5 µM (active); in [12], 143 µM (active). Also, in assay [13], the concentration at half-maximal activity (AC50) was 6.27 µM (active).
For `COC(=O)c1ccc(C(=O)OC)c(C(=O)OC)c1`, the outcome in assay [1], in [2], in [3], in assay [4], in assay [5] and in assay [6] was inactive. For the same compound, the compound was classed as inactive in assay [7], in assay [8], in assay [9], in [10], in assay [11] and in assay [12]. For the same compound, the compound was called inactive in assay [14], in assay [15], in assay [20], in assay [16] and in [17].
